Source: PubChem (The Scripps Research Institute Molecular Screening Center)
MITF primary – inhibitors of human MITF; actives 0.91% (n = 650,000); AlphaScreen MITF homodimerization, bead proximity signal; inhibition, % at 2.6 µM; O75030; in the data active means inhibition above about 50%
Target sequence (O75030 whole entry, looked up): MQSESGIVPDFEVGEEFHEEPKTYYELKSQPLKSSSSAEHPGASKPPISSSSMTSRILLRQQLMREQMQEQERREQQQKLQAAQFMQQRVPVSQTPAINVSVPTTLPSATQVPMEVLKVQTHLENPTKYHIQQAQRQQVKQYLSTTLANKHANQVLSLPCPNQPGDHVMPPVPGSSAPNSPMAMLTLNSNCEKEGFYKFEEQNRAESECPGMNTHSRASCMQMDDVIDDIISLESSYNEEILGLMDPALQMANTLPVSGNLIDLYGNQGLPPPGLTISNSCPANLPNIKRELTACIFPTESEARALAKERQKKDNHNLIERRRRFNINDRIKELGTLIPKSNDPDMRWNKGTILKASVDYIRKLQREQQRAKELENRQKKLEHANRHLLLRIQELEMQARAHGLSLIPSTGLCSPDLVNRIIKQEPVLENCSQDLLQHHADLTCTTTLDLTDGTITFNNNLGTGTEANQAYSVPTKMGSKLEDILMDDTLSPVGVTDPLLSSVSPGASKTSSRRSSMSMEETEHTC
GPR151 activ – activates the human receptor GPR151 | PathHunter beta-arrestin GPR151 cells, luminescence | activation, % at 11.2 µM | actives 1% (n = 650,000) | AID 1508602; in the data active means activation above about 4.9%
TEAD-YAP block – TEAD-YAP interaction inhibition; AID 1259422; actives 1.4% (n = 640,000); HEK-TIYL cells, TEAD-Gal4/YAP UAS-luciferase luminescence; inhibition, % at 9.12 µM; in the data active means inhibition above about 32%
FBW7 act – human FBW7 E3 ligase activation, primary screen. AlphaScreen FBW7–phospho-cyclin E peptide binding, activator screen. normalized activity (activation), % at 26.1 µM. AID 1259310. Q969H0. actives 0.13% (n = 650,000); in the data active means normalized activity above about 1.9%;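 further: purified mutant Fbw7 with reduced substrate affinity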
Large screens that a line does not name were inactive. In the library only some 3.5% were active in any assay of this set; here they are far more common.

NNC(=O)c1ccc(CS(=O)(=O)c2ccccc2)o1	none
Cc1nc2c(-c3ccc(Cl)cc3)cnn2c(N)c1-c1ccccc1	TEAD-YAP block 89.0
CC(C)n1cnc2c(NCCc3ccc(O)cc3)nc(-c3ccccc3)nc21	none
CCCn1cc(SC(C)C(=O)Nc2sc3c(c2C(=O)OCC)CCC3)c2ccccc21 (stereo not drawn)	none
c1ccc2ncc(-c3ccc4c(c3)COC3(CCNCC3)O4)cc2c1	TEAD-YAP block 63.9
CN1CCN(Cc2cc(Cl)c3cccnc3c2O)CC1	MITF primary 79, TEAD-YAP block 54
N/C(=N\OC(=O)c1ccc(F)cc1)c1ccc(Br)cc1	FBW7 act 2.1
CCOC(=O)c1cnc2c(OC)cccc2c1NCCCN(CC)CC	TEAD-YAP block 83
CCCCCNc1nc(-c2ccco2)c2c(c1C#N)CCCC2	none
Cc1ccccc1NC(=O)Cn1c(C)cc(=O)c2ccccc21	TEAD-YAP block 39
CC(C)C(Nc1ncnc2sc3c(c12)CCC3)C(=O)O (stereo not drawn)	none
CC1=NN(C(=O)c2sc3cc(F)ccc3c2Cl)C(O)(C(F)(F)F)C1 (stereo not drawn)	none
CC(=O)c1ccc(C(=O)Nc2nc3c(s2)CCCC3)cc1	TEAD-YAP block 65
CC(=O)c1ccc(N2CCN(Cc3ccc(C)s3)CC2)cc1	none
NC(=O)c1ccsc1NC(=O)CSc1nnc(-c2ccco2)n1-c1ccccc1	TEAD-YAP block 43
CN(c1ncnc(N)c1[N+](=O)[O-])C1CCS(=O)(=O)C1 (stereo not drawn)	none
COCCCn1c(C)cc(C(=O)CSc2ncnc3sccc23)c1C	TEAD-YAP block 43
O=C(Nc1ncc([N+](=O)[O-])s1)c1ccc(Cl)cc1Cl	TEAD-YAP block 64.3
Cn1cnc(-c2ccnc(Nc3ccc(N4CCOCC4)cc3)c2)n1	none
CCn1c(COc2ccccc2OC)nnc1SCC(=O)N1CCOCC1	none
COC(=O)c1c(OC2CCCC2)cc(=O)n2c1CCN(Cc1c(F)cccc1Cl)CC2	none
OC[C@@H]1CCCN1c1ccnc2c(-c3cccc(O)c3)cnn12	TEAD-YAP block 100
COc1ccc(NC(=O)COC(=O)CC2CCCCC2)c([N+](=O)[O-])c1	none
Nc1nc(SCC(=O)Nc2ccc(F)cc2)n[nH]1	none
Cc1ccccc1CN1C(=O)CSc2ccc(C(=O)N3CCN(c4ccccn4)CC3)cc21	TEAD-YAP block 44.9
CCOc1ccc(C2=NC(c3c(F)cccc3Cl)NC(c3cc(Br)ccc3O)C2)cc1 (stereo not drawn)	none
COCc1nnc(NC(=O)c2cc(F)c(F)cc2Cl)s1	none
CCCNc1ccc2ncc(-c3ccc(N4CCOCC4)cc3)n2n1	none
Nc1ncc(-c2cccc3ncccc23)nc1NCc1ccccc1	TEAD-YAP block 48
CCS(=O)(=O)N1CCN(Cc2cccc(C)c2)CC1	none
COC(=O)C(=O)/C=C1\NC(C)(C)Cc2ccccc21	none
COc1ccc(-c2nc(-c3ccccc3)no2)cc1	TEAD-YAP block 52.6
O=C(CSc1ccc(Sc2ccc(SCC(=O)NC3CC3)cc2)cc1)NC1CC1	TEAD-YAP block 34
CC(C)C(=O)NCCc1nc2ccccc2n1Cc1ccccc1	none
CC(=O)c1sc2nc3c(c(-c4ccccc4)c2c1N)CCC3	none
COC(=O)c1c(N)sc(C(=O)Nc2ccccc2C)c1C	none
CN(C)c1ccc(/C=C/c2cc[n+](C)c3ccccc23)cc1	TEAD-YAP block 92
COc1ccnc(N2CCC(Oc3ccc(-c4ccc(N(C)C)nc4)cc3)CC2)n1	TEAD-YAP block 60.7
Cc1oc2c(c1C(=O)N1CCC3(CC1)NC(=O)c1ccccc1O3)CCCC2	none
CCC(c1nnnn1CCOC)N(Cc1cc2ccc(OC)cc2[nH]c1=O)C1CCCC1 (stereo not drawn)	TEAD-YAP block 58
Nn1c(SCc2cn3ccsc3n2)nnc1C1CC1	none
O=C(NC(=S)Nc1nc2ccccc2s1)c1ccccc1Cl	TEAD-YAP block 69.6
COc1ccc(/C=C/C(=O)c2ccc(O)cc2)cc1	TEAD-YAP block 55
CCOc1ccccc1NC(=O)c1ccc(F)c(S(=O)(=O)N2CCN(c3ccccc3F)CC2)c1	none
O=C(Cc1ccc(Br)cc1)N1CCC(c2nc3ccncc3c(=O)[nH]2)C1 (stereo not drawn)	FBW7 act 2.3
COc1cccc(NC(=O)CSc2nnc(-c3ccccc3OC)n2-n2cccc2)c1	none
COc1ccc(Cl)cc1/C=C1/C(=O)ON=C1C	none
O=C(Cn1c2c(c3ccccc31)CCC2)NC1=NCCS1	TEAD-YAP block 77
Cn1c(=O)c2c(nc(Cl)n2Cc2cccc(C(F)(F)F)c2)n(C)c1=O	TEAD-YAP block 36.6
O=C(CCSCCc1ccccn1)Nc1cccc([N+](=O)[O-])c1	none
CC1Cc2ccccc2N1c1ncnc(N)c1[N+](=O)[O-] (stereo not drawn)	TEAD-YAP block 81
O=C(NCc1ccco1)C1CN(C(=O)c2ccc(F)c(F)c2)C1	none
O=C(NCc1cccc(C(F)(F)F)c1)C1CCN(c2ccc(Nc3ccc(-n4ccnc4)cc3)nn2)CC1	TEAD-YAP block 35
N#Cc1cc2c(nc1SCC(=O)N1CCOCC1)CCCCC2	TEAD-YAP block 83
CC1CCc2c(sc3nnn(CC(=O)NCc4cccs4)c(=O)c23)C1 (stereo not drawn)	TEAD-YAP block 43.2
O=C1NC(=S)S/C1=C\c1ccc(-c2cccc(C(=O)O)c2)o1	MITF primary 70
COc1ccc(-c2nsc3c(N4CCCCC4)ncnc23)cc1	TEAD-YAP block 83
OCC1CCCN1c1nc(NCCc2ccc(O)cc2)c2ncn(-c3ccccc3)c2n1 (stereo not drawn)	TEAD-YAP block 43
O=C(CSc1ccc(-c2ccccn2)nn1)Nc1ccc(Br)cc1	none
CC(=O)Nc1cccc(NC(=O)COc2ccc(C(=O)c3ccc(Cl)cc3)cc2)c1	none
COc1ccc(C(=O)/C=C\Nc2cccc(F)c2)cc1	TEAD-YAP block 35
Cc1cc(-c2ncn(-c3ccc(Nc4ncc5ccc(-c6cnn(C)c6)cc5n4)cc3)n2)ccn1	TEAD-YAP block 88
COC(=O)c1ccc(N2CCCC2)c(NS(=O)(=O)c2ccc(C)cc2)c1	TEAD-YAP block 41
COC(=O)c1ccc(C2N(O)C3CCCCC3N2O)cc1 (stereo not drawn)	none
CC(=O)c1c(C)[nH]c(C(=O)CSc2nnc(NCc3ccccc3)s2)c1C	TEAD-YAP block 42
CC(C)CNC(=O)c1cc(-c2ccc(O)cc2)on1	TEAD-YAP block 39
Cc1ccc(-c2cc(C(=O)Nc3nnc(-c4ccncc4)s3)c3ccccc3n2)o1	none
c1ccc(Oc2ccc(Nc3nc(N4CCc5ccccc5C4)nc4c3ncn4C3CCCCC3)cc2)cc1	none
O=[N+]([O-])c1c(N2CCCCCC2)ncnc1N1CCCCCC1	none
Cc1ccc(NC(=O)C2C3C=CC4(O3)C2C(=O)N(CCCOC(C)C)C4C(=O)NC2CCCCC2)cc1 (stereo not drawn)	none
COc1cc(C(=O)Nc2cccnc2)ccc1OCc1c(Cl)cccc1Cl	TEAD-YAP block 39
COc1ccc(OC)c(CNc2ncc(-c3cccc(Cl)c3)n2C)c1	TEAD-YAP block 45.3
Cc1ccc(C(C)(C)C)c(OCCn2ccnc2)c1	none
Clc1ccc(CCNc2ncnc3c2cnn3-c2ccc(Cl)cc2)cc1	none
